# Values without a mark were called inactive. Inconclusive results are not listed. Entries that show only a call come without a potency. Active and inactive are the calls of the source. Unless noted, calls follow the shape of the dose curve; as a rule, active = well fitted curve in the direction sought with a large enough effect in the repeat runs; inconclusive = weak or mixed curves; inactive = no such curve, though single readings can be large; an effect the other way counts as inactive or inconclusive.
# Tests used:
# [1] = qHTS assay to identify small molecule agonists of the hypoxia (HIF-1) signaling pathway - cell viability counter screen (AID 1224844; calls by dose curve; also: nearly all actives have a fitted effect of over 50% in size)
# How it was run: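 Luminescent ATP content (CellTiter-Glo, 30 min, room temperature) served as the viability measure in HRE-bla ME-180 cells exposed to compounds for 17 hrs in low-serum medium (0.5% dialyzed FBS).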
# [2] = qHTS assay to identify small molecule agonists of the hypoxia (HIF-1) signaling pathway (AID 1224846; active = well fitted activation curve with a large enough effect in the signal ratio in the repeat runs, not every such curve was filed as active; the % refers to the signal ratio)
# How it was run: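 Measured by blue/green FRET after loading CCF4-AM: beta-lactamase expressed from a hypoxia response element in ME-180 cells. Test agents were delivered in DMSO and left 17 hrs; cells had been plated 5 hrs earlier in low-serum (0.5% dialyzed FBS) medium.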
# [3] = qHTS assay to identify small molecule agonists of H2AX - cell viability counter screen (AID 1224847; calls by dose curve;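 also: wild-type CHO-K1 cells; top concentration of the series differs between compounds; nearly all actives have a fitted effect of over 30% in size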)
# How it was run: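 CHO-K1 cells plated overnight at 37C, then exposed 3 h at 37C to compounds at 15 concentrations (0.76% DMSO final). Viability by CellTiter-Glo luminescence after 30 min at room temperature.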
# [4] = qHTS RealTime-Glo MT Cell Viability Assay in HepG2 cells - 24 hour (AID 1224867); also: nearly all actives have a fitted effect of over 50% in size
# How it was run: (§1)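 Viability was tracked continuously by NanoLuc luminescence from prosubstrate reduced by living HepG2 cells, at successive time points over 40 h of compound exposure. Cells with reagent were preincubated 5 h at 37 °C before compound addition.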
# [5] = A CellTox Green Cytotoxicity Assay to monitor cytotoxicity in HEK293 cells - 0 hour (AID 1224869); also: nearly all actives have a fitted effect of over 50% in size
# How it was run: (§2)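 Each value comes from one timepoint of a single continuous run in which HEK293 cells with CellTox Green were exposed to compound for up to 40 h at 37 C, dye fluorescence rising with cell death.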
# [6] = qHTS RealTime-Glo MT Cell Viability Assay in HepG2 cells - 40 hour (AID 1224870); also: nearly all actives have a fitted effect of over 50% in size
# How it was run: (§3)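 Real-time viability: cells seeded at 600 per well together with NanoLuc and cell-permeant prosubstrate, compounds added after 5 h incubation. Luminescence tracked at 0, 8, 16, 24, 32 and 40 h of exposure.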
# [7] = qHTS RealTime-Glo MT Cell Viability Assay in HEK293 cells - 16 hour (AID 1224872)
# How it was run: (§4)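 Viability tracked continuously by luminescence as live cells reduce a prosubstrate for NanoLuc; HEK293 cells preincubated 5 h, compound-treated at 37 C, and read at 0, 8, 16, 24, 32 and 40 h.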
# [8] = qHTS RealTime-Glo MT Cell Viability Assay in HepG2 cells - 8 hour (AID 1224873); also: nearly all actives have a fitted effect of over 55% in size
# How it was run: as §3
# [9] = qHTS RealTime-Glo MT Cell Viability Assay in HEK293 cells - 40 hour (AID 1224874); conditions: RealTime-Glo luminescence; max response: stronger effect = lower value; also: nearly all actives have a fitted effect of over 50% in size
# How it was run: (§5)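 qHTS format; HEK293 cells with NanoLuc/prosubstrate reagent, 37 C/5% CO2 for 5 h pre-dosing; compounds 23 nL in DMSO; luminescence at each time point reflects viable cells.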
# [10] = A CellTox Green Cytotoxicity Assay to monitor cytotoxicity in HEK293 cells - 24 hour (AID 1224875); also: nearly all actives have a fitted effect of over 45% in size
# How it was run: as §2
# [11] = A CellTox Green Cytotoxicity Assay to monitor cytotoxicity in HepG2 cells - 16 hour (AID 1224876); also: nearly all actives have a fitted effect of over 45% in size
# How it was run: (§6)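 Continuous culture of HepG2 cells with a membrane-impermeant DNA dye; rising fluorescence marks dead cells. Compound exposure lasted up to 40 h at 37 C, with reads every 8 h from 0 h.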
# [12] = qHTS RealTime-Glo MT Cell Viability Assay in HepG2 cells - 32 hour (AID 1224877); also: nearly all actives have a fitted effect of over 55% in size
# How it was run: as §1
# [13] = A CellTox Green Cytotoxicity Assay to monitor cytotoxicity in HepG2 cells - 24 hour (AID 1224878); also: nearly all actives have a fitted effect of over 45% in size
# How it was run: as §6
# [14] = qHTS RealTime-Glo MT Cell Viability Assay in HEK293 cells - 0 hour (AID 1224880); also: top concentration of the series differs between compounds; nearly all actives have a fitted effect of over 45% in size
# How it was run: as §5
# [15] = qHTS assay to identify small molecule antagonists of the estrogen related receptor (ERR) signaling pathway from Tox21 library (AID 1224848); also: nearly all actives have a fitted effect of over 50% in size
# How it was run: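 Reading was by luminescence 30 min after ONE-Glo addition. Before that, ERR cells at 2,000 per well had rested 6 h at 37 C/5% CO2 and then received pin-tooled compounds in DMSO for 18 h at 37 C.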
# [16] = qHTS assay to identify small molecule agonists of the estrogen related receptor (ERR) signaling pathway from Tox21 library (AID 1224849; calls by dose curve; also: nearly all actives have a fitted effect of over 15% in size); conditions: ERR reporter cell line, ONE-Glo luciferase, 18 h; at 92.4 µM (top of the series) unless noted
# How it was run: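 We plated ERR reporter cells, waited 6 h, added compounds in DMSO by pin tool and incubated them 18 h at 37 C. ONE-Glo was then added and luminescence read after 30 min.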
# [17] = A CellTox Green Cytotoxicity Assay to monitor cytotoxicity in HEK293 cells - 40 hour (AID 1224871); also: nearly all actives have a fitted effect of over 45% in size
# How it was run: as §2
# [18] = A CellTox Green Cytotoxicity Assay to monitor cytotoxicity in HepG2 cells - 40 hour (AID 1224879); also: nearly all actives have a fitted effect of over 40% in size; also: potency is read from the fitted curve at half-maximal effect
# How it was run: as §6
# [19] = qHTS RealTime-Glo MT Cell Viability Assay in HEK293 cells - 32 hour (AID 1224868)
# How it was run: as §4
compound,measurement,setting,value
C[C@@H](C1=C(CCN(C)C)Cc2ccccc21)c1ccccn1,Potency,[1],inactive
same,outcome,[2],inactive
same,Potency,[3],inactive
same,Potency,[4],inactive
same,Potency,[5],inactive
same,Potency,[6],inactive
same,Potency,[7],inactive
same,Potency,[8],inactive
same,max response,[9],-16.8%
same,Potency,[10],inactive
same,Potency,[11],inactive
same,Potency,[12],inactive
same,Potency,[13],inactive
same,Potency,[14],inactive
O=C(C(=O)c1ccc(Br)cc1)c1ccc(Br)cc1,"activity change, negative = cytotoxicity",[1],-11.6% [at 15.8 µM]
same,activation,[2],-1.03% [at 15.8 µM]
same,"activity, negative = inhibition",[15],-0.511% [at 19 µM]
same,"activity change, positive = activation",[16],0.063% [at 19 µM]
same,"activity change, negative = cytotoxicity",[4],-0.799% [at 15.8 µM]
same,cytotoxicity,[5],1.99% [at 15.8 µM]
same,"activity change, negative = cytotoxic",[6],6.88% [at 15.8 µM]
same,cytotoxicity increase,[17],0.336% [at 15.8 µM]
same,"activity change, negative = cytotoxicity",[7],5.77% [at 15.8 µM]
same,"viability change, negative = cytotoxic",[8],-3.19% [at 15.8 µM]
same,max response,[9],0.201%
same,activity change,[10],"-0.496% [at 15.8 µM, stronger effect = higher value]"
same,cytotoxicity increase,[11],-6.44% [at 15.8 µM]
same,"activity change, negative = cytotoxic",[12],2.16% [at 15.8 µM]
same,cytotoxicity,[13],-10% [at 15.8 µM]
same,cytotoxicity increase,[18],-10.2% [at 15.8 µM]
same,"activity change, negative = cytotoxicity",[14],-3.2% [at 15.8 µM]
C1CCC2OC2C1 (stereo not drawn),Potency,[1],inactive
same,outcome,[2],inactive
same,Potency,[3],inactive
same,Potency,[4],inactive
same,Potency,[19],inactive
same,Potency,[5],inactive
same,Potency,[6],inactive
same,Potency,[7],inactive
same,Potency,[8],inactive
same,max response,[9],4.85%
same,Potency,[10],inactive
same,Potency,[11],inactive
same,Potency,[12],inactive
same,Potency,[13],inactive
same,Potency,[14],inactive
Oc1ccc(C(O)CNCCCCCCNCC(O)c2ccc(O)c(O)c2)cc1O (stereo not drawn),Potency,[1],inactive
same,outcome,[2],inactive
same,Potency,[15],inactive
same,"activity change, positive = activation",[16],1.29% [at 42.5 µM]
same,Potency,[4],inactive
same,Potency,[19],inactive
same,Potency,[5],inactive
same,Potency,[6],inactive
same,Potency,[17],inactive
same,Potency,[7],inactive
same,Potency,[8],inactive
same,max response,[9],1.45%
same,Potency,[10],inactive
same,Potency,[11],inactive
same,Potency,[12],inactive
same,Potency,[13],inactive
same,Potency,[18],inactive
same,Potency,[14],inactive
Cc1ccc(C(N)=O)cc1N,Potency,[1],inactive
same,Potency,[3],inactive
same,Potency,[15],inactive
same,"activity change, positive = activation",[16],-0.06%
same,Potency,[4],inactive
same,Potency,[19],inactive
same,Potency,[5],inactive
same,Potency,[6],inactive
same,Potency,[17],inactive
same,Potency,[7],inactive
same,Potency,[8],inactive
same,max response,[9],10%
same,Potency,[10],inactive
same,Potency,[13],inactive
same,Potency,[18],inactive
Cc1ccc(C)o1,Potency,[1],inactive
same,outcome,[2],inactive
same,Potency,[15],inactive
same,"activity change, positive = activation",[16],0.55%
same,Potency,[4],inactive
same,Potency,[5],inactive
same,Potency,[6],inactive
same,Potency,[17],inactive
same,Potency,[7],inactive
same,Potency,[8],inactive
same,max response,[9],-14.9%
same,Potency,[11],inactive
same,Potency,[12],inactive
same,Potency,[13],inactive
same,Potency,[18],inactive
same,Potency,[14],inactive
O=S1(=O)c2cccc3cccc(c23)N1CCCN1CCN(c2ccc(F)cc2)CC1,Potency,[1],inactive
same,Potency,[3],inactive
same,"activity change, positive = activation",[16],-30.2% [at 42.5 µM]
same,Potency,[4],inactive
same,Potency,[5],inactive
same,Potency,[6],inactive
same,Potency,[17],inactive
same,Potency,[7],inactive
same,Potency,[8],inactive
same,max response,[9],-11.7%
same,Potency,[10],inactive
same,Potency,[12],inactive
same,Potency,[14],inactive
CC1=CCC(C(C)C)C=C1 (stereo not drawn),Potency,[1],inactive
same,outcome,[2],inactive
same,Potency,[3],inactive
same,Potency,[4],inactive
same,Potency,[19],inactive
same,Potency,[5],inactive
same,Potency,[6],inactive
same,Potency,[17],inactive
same,Potency,[7],inactive
same,Potency,[8],inactive
same,Potency,[10],inactive
same,Potency,[11],inactive
same,Potency,[12],inactive
same,Potency,[13],inactive
same,Potency,[18],inactive
same,Potency,[14],inactive
CCOC(=O)C1=NN(c2ccccc2)C(=O)C1,Potency,[1],inactive
same,outcome,[2],inactive
same,Potency,[3],inactive
same,Potency,[4],inactive
same,Potency,[19],inactive
same,Potency,[5],inactive
same,Potency,[6],inactive
same,Potency,[17],inactive
same,Potency,[7],inactive
same,Potency,[8],inactive
same,Potency,[10],inactive
same,Potency,[11],inactive
same,Potency,[12],inactive
same,Potency,[13],inactive
same,Potency,[14],inactive
O=C(c1ccc(O)cc1)c1ccc(O)cc1,Potency,[1],inactive
same,outcome,[2],inactive
same,Potency,[15],inactive
same,"activity change, positive = activation",[16],37.5% (active)
same,Potency,[4],inactive
same,Potency,[19],inactive
same,Potency,[5],inactive
same,Potency,[6],inactive
same,Potency,[17],inactive
same,Potency,[7],inactive
same,Potency,[8],inactive
same,max response,[9],-22.8%
same,Potency,[10],inactive
same,Potency,[11],inactive
same,Potency,[12],inactive
same,Potency,[13],inactive
same,Potency,[14],inactive
CC(=O)OC/C=C/c1ccccc1,Potency,[1],inactive
same,outcome,[2],inactive
same,Potency,[15],inactive
same,"activity change, positive = activation",[16],0.279%
same,Potency,[4],inactive
same,Potency,[19],inactive
same,Potency,[5],inactive
same,Potency,[6],inactive
same,Potency,[17],inactive
same,Potency,[7],inactive
same,Potency,[8],inactive
same,max response,[9],5.43%
same,Potency,[10],inactive
same,Potency,[11],inactive
same,Potency,[12],inactive
same,Potency,[13],inactive
same,Potency,[18],inactive
same,Potency,[14],inactive
Cc1ccccc1N=Nc1ccc(N=Nc2c(O)ccc3ccccc23)c(C)c1,Potency,[1],inactive
same,outcome,[2],inactive
same,Potency,[15],inactive
same,"activity change, positive = activation",[16],11.4% [at 42.5 µM]
same,Potency,[4],inactive
same,Potency,[5],inactive
same,Potency,[6],inactive
same,Potency,[17],inactive
same,Potency,[7],inactive
same,Potency,[8],inactive
same,max response,[9],1.3%
same,Potency,[11],inactive
same,Potency,[13],inactive
same,Potency,[14],inactive
O=[N+]([O-])c1cc[n+]([O-])cc1,Potency,[1],inactive
same,outcome,[2],inactive
same,Potency,[3],inactive
same,Potency,[19],inactive
same,Potency,[5],inactive
same,Potency,[17],inactive
same,Potency,[7],inactive
same,Potency,[8],inactive
same,max response,[9],-21.4%
same,Potency,[10],inactive
same,Potency,[11],inactive
same,Potency,[13],inactive
same,Potency,[14],inactive
CC(=O)O[C@@H]1C(=O)O[C@@H]2[C@H]1OC(=O)[C@@H]2OC(C)=O,Potency,[1],inactive
same,outcome,[2],inactive
same,Potency,[3],inactive
same,Potency,[4],inactive
same,Potency,[19],inactive
same,Potency,[5],inactive
same,Potency,[6],inactive
same,Potency,[17],inactive
same,Potency,[7],inactive
same,Potency,[8],inactive
same,max response,[9],-24.6%
same,Potency,[10],inactive
same,Potency,[12],inactive
same,Potency,[13],inactive
same,Potency,[18],26.8 µM (active)
same,Potency,[14],inactive
CC(C)CC=O,Potency,[1],inactive
same,outcome,[2],inactive
same,Potency,[3],inactive
same,Potency,[4],inactive
same,Potency,[19],inactive
same,Potency,[5],inactive
same,Potency,[6],inactive
same,Potency,[17],inactive
same,Potency,[7],inactive
same,max response,[9],6.71%
same,Potency,[10],inactive
same,Potency,[11],inactive
same,Potency,[12],inactive
same,Potency,[13],inactive
same,Potency,[18],inactive
same,Potency,[14],inactive
